This note sets out measurements from PubChem BioAssay AID651871 (Sanford-Burnham Center for Chemical Genomics, 2012).

Where “and” joins values, the source holds several entries; their conditions need not be identical. Identical values can stand only once.

The test deals with HL-1. The experiment in a line: protection of cardiomyocytes from stress damage, SAR follow-up, cell-based, panel, H9c2 and HL-1, ATP luminescence, set 2 (AID 651871).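 Also: cells exposed to stressor for 2 h before ATP readout; reference of the scale not given here.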 The conditions noted are these: H9c2/HL-1 cardiomyocytes, H2O2 oxidative stress; with H2O2, run 2, at 79 µM (top of the series).
`COc1cc(-c2cc(C(=O)Nc3cccc(C(=O)NCc4ccccc4)c3)c3ccccc3n2)cc(OC)c1OC`: the activity (protection/inhibition) was 25%.

Regarding `COc1ccc2c(c1OC)C(=O)N1c3ccccc3C(=O)N(Cc3cccc(Cl)c3Cl)C21` (centres undefined), the activity (protection/inhibition) is -0.168% and -1.52% and -3.02%.

Turning to `CCOC(=O)c1cccc(NC(=O)CNC(=O)c2cc(-c3cc(OC)c(OC)c(OC)c3)nc3ccccc23)c1`, the activity (protection/inhibition) was 44%.

On to `COc1ccc2nc(-c3cc(OC)c(OC)c(OC)c3)cc(C(=O)NCC(=O)Nc3ccc(C(C)=O)cc3)c2c1`, for which the activity (protection/inhibition) was 27.5% and 38.9%.
